In general, AC50 refers to the concentration at which the activity in the assay is half-maximal. The term IC50 denotes the concentration that inhibits the measured activity by half. By viability is commonly meant a read-out of living cells in per cent, often relative to untreated cells.

A short description of experiment [1]: growth inhibition of DIPG glioma cells, dose response, cell-based, SU-DIPG-IV, MIPE4.0, CellTiter-Glo, qHTS (AID 1347063; cut-off not given, nearly all actives have AC50 up to about 30 µM;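 also: compound exposure lasted 48 hours before the viability readout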). As to conditions: SU-DIPG-IV viability, CellTiter-Glo ATP luminescence. A general note: ATP-based viability assays read luminescence as a measure of living cells.
Experiment [2] is described as follows: SU-DIPG-VI glioma cell viability, MIPE4.0 library, CellTiter-Glo luminescence, qHTS (AID 1347066; cut-off not given, nearly all actives have AC50 up to about 30 µM;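 also: cells exposed to compound for 48 hours before readout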). The settings on record: CellTiter-Glo ATP luminescence.
Experiment [3] can be described thus: SU-DIPG-XXV glioma cell viability, MIPE5.0 library, qHTS (AID 1347068; cut-off not given, nearly all actives have IC50 up to about 30 µM;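 as to IC50: cells exposed to compound for 48 hours before viability readout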). For orientation: In qHTS, concentration-response curves come from the screen itself.
Experiment [4] is described as follows: growth inhibition of DIPG glioma cells, dose response, cell-based, SU-DIPG-XIII, MIPE5.0, CellTiter-Glo, qHTS (AID 1347064; cut-off not given, nearly all actives have AC50 up to about 23 µM;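 also: cells exposed to compound for 48 hours before the viability read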). As to conditions: SU-DIPG-XIII viability, CellTiter-Glo ATP luminescence.
Experiment [5] can be described thus: viability loss in pontine glioma line – cell-based, SU-DIPG-XXV, MIPE5.0, CellTiter-Glo, qHTS, dose response (AID 1347065; cut-off not given, nearly all actives have AC50 up to about 26 µM;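 also: cells exposed to compound for 48 hours before ATP readout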). As to conditions: CellTiter-Glo ATP luminescence.
The target in experiment [6] is NAD(+) hydrolase SARM1 (Homo sapiens) (UniProt Q6SZW1). The experiment can be described thus: SARM1 TIR NADase inhibitors, cell lysate, NAD-Glo luminescence (AID 1508614;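 active = compound whose remaining NAD level is above about 45 nM, limit read from the data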;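 also: higher remaining NAD means stronger inhibition of SARM1 NADase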). As to conditions: SAM-TIR HEK293T lysate NADase, at 1 µM, stronger effect = higher value.
The nature of experiment [7]: growth inhibition of DIPG glioma cells, dose response, cell-based, JHH-DIPG-1, MIPE4.0, CellTiter-Glo, qHTS (AID 1347062; cut-off not given, nearly all actives have AC50 up to about 27 µM). The settings on record: JHH-DIPG-1 viability, CellTiter-Glo ATP luminescence.
Experiment [8] can be described thus: sensitizers of A549 cells to miR-34 induction, primary screen, imaging, A549 dox-inducible miR-34, nuclei and caspase counts (AID 1347080;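 active = compounds whose cell count with miR-34 switched on is under 0.7 times the count with it off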). As to conditions: A549 miR-34 inducible, Hoechst nuclei count, 48 h.
Experiment [9] in a line: modifiers of HSF1 nuclear foci, imaging, Selleck Cancer Library (AID 1347162; in the data active = plate-normalised HSF1 focus index below about 0.46). As to conditions: human cells, at 10 µM; SSMD: measured here: HSF1 foci SSMD mean; cell count: measured here: cell number; plate-normalised HSF1 focus index: stronger effect = lower value.
The nature of experiment [10]: survival rescue of mitochondrial mutant cells in low glucose, primary screen, MELAS cybrids, Rieske KO mouse fibroblasts, CellTiter-Glo (AID 1508586;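 active = mean z-score across replicates of 1.96 or higher in either the MELAS or the Rieske mutant cell line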;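 also: z relative to plate mean and SD of compound and empty wells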).
A short description of experiment [11]: ovarian cancer cell viability with rucaparib, profiling panel, oncology-focused library, rucaparib conditional (AID 1508598). As to conditions: patient-derived ovarian cancer cells, CellTiter-Glo viability, 144 h, stronger effect = lower value.
Experiment [12] can be described thus: JHH-DIPG-1 glioma cell viability, MIPE5.0 library, CellTiter-Glo luminescence, qHTS (AID 1347067; cut-off not given, nearly all actives have AC50 up to about 26 µM;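 also: cells exposed to compound for 48 hours before readout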). The settings on record: JHH-DIPG-1 glioma viability, CellTiter-Glo ATP luminescence.

Results filed as inconclusive are left out. The source made the active and inactive calls.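 The calls were made as follows, unless noted: active = normalized viability below 100% at a tested concentration; inactive = the rest.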

NAD(+) hydrolase SARM1 (Homo sapiens), sequence (Q6SZW1 whole entry, looked up): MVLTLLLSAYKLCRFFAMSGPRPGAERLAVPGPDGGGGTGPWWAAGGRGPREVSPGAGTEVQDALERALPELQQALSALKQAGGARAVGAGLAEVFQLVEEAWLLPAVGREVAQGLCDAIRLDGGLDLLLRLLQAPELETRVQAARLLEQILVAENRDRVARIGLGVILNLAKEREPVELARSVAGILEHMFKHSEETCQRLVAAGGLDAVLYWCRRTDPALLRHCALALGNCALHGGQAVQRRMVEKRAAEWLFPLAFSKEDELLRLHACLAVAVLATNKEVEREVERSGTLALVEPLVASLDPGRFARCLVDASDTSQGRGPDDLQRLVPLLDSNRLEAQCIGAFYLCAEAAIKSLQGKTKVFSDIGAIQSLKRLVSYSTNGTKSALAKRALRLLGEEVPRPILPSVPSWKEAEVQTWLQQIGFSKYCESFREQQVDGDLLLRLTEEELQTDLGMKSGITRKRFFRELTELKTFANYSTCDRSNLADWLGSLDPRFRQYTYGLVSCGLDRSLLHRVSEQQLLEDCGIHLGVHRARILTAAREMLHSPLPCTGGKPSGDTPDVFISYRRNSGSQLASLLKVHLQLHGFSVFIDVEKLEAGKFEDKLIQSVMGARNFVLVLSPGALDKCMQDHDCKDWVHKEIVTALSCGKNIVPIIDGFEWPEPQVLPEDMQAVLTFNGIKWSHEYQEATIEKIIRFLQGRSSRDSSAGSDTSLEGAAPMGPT

For the compound `CON(C)C(=O)N1N=C(c2cc(F)ccc2F)S[C@]1(CCCN)c1ccccc1`, the outcome in experiment [1] and in experiment [2] was inactive.

Regarding `c1ccc(-c2oc3ncnc(NC[C@@H]4CCCO4)c3c2-c2ccccc2)cc1`, the AC50 in [1] and in [2] was 20.9 µM (active) in each case. In addition, the call in experiment [3] was inactive.

On to `CC(C)NC(=O)COc1cccc(-c2nc(Nc3ccc4[nH]ncc4c3)c3ccccc3n2)c1`, for which the AC50 in experiment [4] was 5.9 µM (active); in [5], 5.25 µM (active).

Turning to `Cc1cc(C(=O)Nc2cc(Oc3ccc4nc(NC(=O)C5CC5)cn4n3)ccc2C)n(C)n1`, the AC50 was 10.5 µM (active) in [4] and 5.9 µM (active) in experiment [5].

`CC(C)N(CCCNC(=O)Nc1ccc(C(C)(C)C)cc1)C[C@H]1O[C@@H](n2cc(Br)c3c(N)ncnc32)[C@H](O)[C@@H]1O`: the AC50 in experiment [1] was 14.8 µM (active). Moreover, the IC50 in [3] is 23.5 µM (active).

For the compound `CO/N=C(/C(=O)N[C@@H]1C(=O)N2C(C(=O)O)=C(CSC(=O)c3ccco3)CS[C@H]12)c1csc(N)n1`, the AC50 in [1] was 23.5 µM (active). In addition, in experiment [6], the remaining NAD is 10 nM (inactive).

Turning to `O=C(Nc1cccnc1)N1CCC(Cc2cccc(Oc3ccc(C(F)(F)F)cn3)c2)CC1`, the call in experiment [7] and in experiment [3] was inactive. Moreover, the fold change in experiment [8] (stronger effect = lower value, cell number ratio, induced over uninduced) is 1.36 (inactive); in experiment [8] (measured here: relative caspase fold change +Dox/-Dox), 0.837. The cell count in experiment [8] (measured here: total cells with miR-34 induction, stronger effect = lower value) was determined as 4250; in experiment [8] (measured here: total cells without miR-34 induction) it was 3120; in experiment [9], 7690. In experiment [9], this compound gave an SSMD of 3.05. In addition, the plate-normalised HSF1 focus index in experiment [9] is 1.19 (inactive). Also, the z-score in experiment [10] (MELAS cybrid survival, CellTiter-Glo 48 h, stronger effect = higher value) was -0.261 (inactive); in experiment [10] (Rieske KO mouse fibroblast survival, CellTiter-Glo 72 h), -0.332. Also, the viability in [11] (at 0.000305 µM, OCI-C5x cells, with rucaparib 10 µM, 100% = cells with rucaparib alone) is 111% (inactive); in experiment [11] (at 0.000305 µM, OCI-C5x cells, without rucaparib), 123% (inactive); in experiment [11] (at 0.000305 µM, OCI-P5x cells, with rucaparib 20 µM, 100% = cells with rucaparib alone), 110% (inactive); in experiment [11] (at 0.000305 µM, OCI-P5x cells, without rucaparib), 110% (inactive); in experiment [11] (at 0.00122 µM, OCI-C5x cells, with rucaparib 10 µM, 100% = cells with rucaparib alone) it was 108% (inactive); in experiment [11] (at 0.00122 µM, OCI-C5x cells, without rucaparib) it was 129% (inactive). Also, the viability was 111% (inactive) in experiment [11] (at 0.00122 µM, OCI-P5x cells, with rucaparib 20 µM, 100% = cells with rucaparib alone); 99.8% (active) in [11] (at 0.00122 µM, OCI-P5x cells, without rucaparib); 128% (inactive) in experiment [11] (at 0.00488 µM, OCI-C5x cells, with rucaparib 10 µM, 100% = cells with rucaparib alone); 120% (inactive) in experiment [11] (at 0.00488 µM, OCI-C5x cells, without rucaparib); 112% (inactive) in [11] (at 0.00488 µM, OCI-P5x cells, with rucaparib 20 µM, 100% = cells with rucaparib alone); 102% (inactive) in [11] (at 0.00488 µM, OCI-P5x cells, without rucaparib). For the same compound, the viability is 116% (inactive) in experiment [11] (at 0.0195 µM, OCI-C5x cells, with rucaparib 10 µM, 100% = cells with rucaparib alone); 118% (inactive) in experiment [11] (at 0.0195 µM, OCI-C5x cells, without rucaparib); 105% (inactive) in experiment [11] (at 0.0195 µM, OCI-P5x cells, with rucaparib 20 µM, 100% = cells with rucaparib alone); 102% (inactive) in [11] (at 0.0195 µM, OCI-P5x cells, without rucaparib); 114% (inactive) in experiment [11] (at 0.0781 µM, OCI-C5x cells, with rucaparib 10 µM, 100% = cells with rucaparib alone); 117% (inactive) in experiment [11] (at 0.0781 µM, OCI-C5x cells, without rucaparib). For the same compound, the viability in [11] (at 0.0781 µM, OCI-P5x cells, with rucaparib 20 µM, 100% = cells with rucaparib alone) is 103% (inactive); in experiment [11] (at 0.0781 µM, OCI-P5x cells, without rucaparib), 102% (inactive); in experiment [11] (at 0.313 µM, OCI-C5x cells, with rucaparib 10 µM, 100% = cells with rucaparib alone), 117% (inactive); in experiment [11] (at 0.313 µM, OCI-C5x cells, without rucaparib) it was 117% (inactive); in experiment [11] (at 0.313 µM, OCI-P5x cells, with rucaparib 20 µM, 100% = cells with rucaparib alone) it was 106% (inactive); in [11] (at 0.313 µM, OCI-P5x cells, without rucaparib) it was 98.4% (active). Further, the viability was 134% (inactive) in experiment [11] (at 1.25 µM, OCI-C5x cells, with rucaparib 10 µM, 100% = cells with rucaparib alone); 129% (inactive) in [11] (at 1.25 µM, OCI-C5x cells, without rucaparib); 100% (inactive) in experiment [11] (at 1.25 µM, OCI-P5x cells, with rucaparib 20 µM, 100% = cells with rucaparib alone); 96.3% (active) in [11] (at 1.25 µM, OCI-P5x cells, without rucaparib); 126% (inactive) in [11] (at 5 µM, OCI-C5x cells, with rucaparib 10 µM, 100% = cells with rucaparib alone); 124% (inactive) in experiment [11] (at 5 µM, OCI-C5x cells, without rucaparib). In addition, the viability is 87.1% (active) in experiment [11] (at 5 µM, OCI-P5x cells, with rucaparib 20 µM, 100% = cells with rucaparib alone) and 85.5% (active) in [11] (at 5 µM, OCI-P5x cells, without rucaparib).

On to `CO[C@H]1C[C@@H]2CC[C@@H](C)[C@@](O)(O2)C(=O)C(=O)N2CCCC[C@H]2C(=O)O[C@H]([C@H](C)C[C@@H]2CC[C@@H](OCCO)[C@H](OC)C2)CC(=O)[C@H](C)/C=C(/C)[C@@H](O)[C@@H](OC)C(=O)[C@H](C)C[C@H](C)/C=C\C=CC=C1C`, for which the AC50 in [1] is 8.33 µM (active); in [5] it was 23.5 µM (active); in [12], 29.5 µM (active). In addition, the IC50 in [3] is 23.5 µM (active).
